Target: T1, Methionyl-tRNA synthetase, putative (Leishmania donovani (strain BPK282A1)) (UniProt E9BF75)
T1 sequence (whole entry): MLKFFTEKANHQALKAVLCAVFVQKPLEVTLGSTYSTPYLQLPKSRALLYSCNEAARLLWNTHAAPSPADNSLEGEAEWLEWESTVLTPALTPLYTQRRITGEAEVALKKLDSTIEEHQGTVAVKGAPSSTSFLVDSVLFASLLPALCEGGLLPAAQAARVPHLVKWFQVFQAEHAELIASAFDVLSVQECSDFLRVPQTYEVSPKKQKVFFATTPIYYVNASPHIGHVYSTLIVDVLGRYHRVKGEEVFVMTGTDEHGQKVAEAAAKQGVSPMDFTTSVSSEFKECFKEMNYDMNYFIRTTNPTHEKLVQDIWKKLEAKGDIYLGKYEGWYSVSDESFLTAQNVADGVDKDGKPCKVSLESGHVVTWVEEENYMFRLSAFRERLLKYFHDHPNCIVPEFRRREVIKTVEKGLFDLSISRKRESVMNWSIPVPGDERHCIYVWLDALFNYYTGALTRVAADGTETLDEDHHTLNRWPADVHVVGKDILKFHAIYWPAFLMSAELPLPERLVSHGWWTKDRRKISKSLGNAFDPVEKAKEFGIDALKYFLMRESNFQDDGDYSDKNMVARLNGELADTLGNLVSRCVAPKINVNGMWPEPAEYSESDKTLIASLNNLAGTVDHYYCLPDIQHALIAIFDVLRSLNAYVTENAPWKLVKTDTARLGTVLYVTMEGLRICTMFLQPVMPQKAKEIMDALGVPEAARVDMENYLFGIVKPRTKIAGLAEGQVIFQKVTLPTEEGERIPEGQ
Test: Leishmania donovani Methionine tRNA synthetase (LdMetRS):v7. Dose response assay
Assay type: functional
Design: conc 80 nM, time 150 minutes

Q: How did the PXC50 (MAX_EFFECT 28.67132867) turn out when CNc1nc(C)nc(N2CCc3cc(C(=O)NCc4ccc(-c5nccn5C)cc4Cl)ccc32)n1 was run?
A: Its PXC50 is less than 4.

Q: And the PXC50 (MAX_EFFECT 30.23255814)?
A: The PXC50 was less than 4.

Q: With CN1CCN(c2ccc3ccc(C(=O)N4CCCCO4)cn23)CC1 as the molecule, how does the PXC50 (MAX_EFFECT 12.20657277) read?
A: Its PXC50 is less than 4.

Q: What about the PXC50 (MAX_EFFECT 19.44444444) of the same molecule?
A: Its PXC50 is less than 4.

Q: Which PXC50 (MAX_EFFECT 2.721088435) does the source give for FC1(F)CCN(Cc2ccncc2)CC12CCN(c1cnccn1)C2 (stereo not drawn) here?
A: Its PXC50 is less than 4.

Q: What about the PXC50 (MAX_EFFECT 15.70093458) of the same molecule?
A: The PXC50 was less than 4.

Q: With Fc1ccc(CN2CCC(F)(F)C3(CCN(c4cnccn4)C3)C2)cc1 (stereo not drawn) as the molecule, how does the PXC50 (MAX_EFFECT 10.88435374) read?
A: The PXC50 was less than 4.

Q: What about the PXC50 (MAX_EFFECT 11.21495327) of the same molecule?
A: The PXC50 was less than 4.

Q: Which results are given for Cc1cc2c(N3CCCC3)nc(-c3cccnc3)nc2s1?
A: PXC50 (MAX_EFFECT 8.196721311): < 4; PXC50 (MAX_EFFECT 10.16042781): < 4

Q: What does the source list for Cc1nc(NCCCS(N)(=O)=O)c2c3c(sc2n1)CCC3?
A: PXC50 (MAX_EFFECT 5.319148936): < 4; PXC50 (MAX_EFFECT 8.29015544): < 4

Q: What does the source list for Nc1noc2ccc(-c3cnc4ccc(NCCN5CCS(=O)(=O)CC5)nn34)cc12?
A: PXC50 (MAX_EFFECT 6.106870229): < 4; PXC50 (MAX_EFFECT 10.52631579): < 4

Q: How did the PXC50 (MAX_EFFECT 8.0) turn out when Cc1nc(NC(C(=O)O)C(C)C)c2c(C)c(C)sc2n1 (stereo not drawn) was run?
A: Its PXC50 is less than 4.

Q: And the PXC50 (MAX_EFFECT 9.523809524)?
A: The PXC50 was less than 4.

Q: What does the source list for Cc1nc(NC(C)C(=O)O)c2c3c(sc2n1)CCCC3 (stereo not drawn)?
A: PXC50 (MAX_EFFECT 7.035175879): < 4; PXC50 (MAX_EFFECT 8.5995086): < 4

Q: With CC(C)C[C@H](N)COc1ccc(Cl)cc1C(=O)c1ccccc1 as the molecule, how does the PXC50 (MAX_EFFECT 7.036247335) read?
A: The PXC50 was less than 4.

Q: And the PXC50 (MAX_EFFECT 9.316770186)?
A: Its PXC50 is less than 4.

Q: Which PXC50 (MAX_EFFECT 8.488612836) does the source give for Fc1cccc(OC[C@@H]2CCCN2)c1Oc1ccc(Cl)cc1 here?
A: Its PXC50 is less than 4.

Q: What about the PXC50 (MAX_EFFECT 13.00639659) of the same molecule?
A: Its PXC50 is less than 4.

Q: What does the source list for CCc1ccc(CN(C)Cc2nc(N)c3c(C)c(C)sc3n2)cc1?
A: PXC50 (MAX_EFFECT 28.57142857): < 4; PXC50 (MAX_EFFECT 30.4): < 4

Q: Which results are given for CCNc1cc(-c2ccccn2)nc(Nc2ccc(OC)cc2)n1?
A: PXC50 (MAX_EFFECT 22.3255814): < 4; PXC50 (MAX_EFFECT 23.54312354): < 4

Q: For Nc1noc2ccc(-c3cnc4ccc(NCCN5CCOCC5)nn34)cc12, which PXC50 (MAX_EFFECT -0.438596491) is on record?
A: Its PXC50 is less than 4.

Q: What about the PXC50 (MAX_EFFECT -1.041666667) of the same molecule?
A: The PXC50 was less than 4.

Q: Which PXC50 (MAX_EFFECT 1.863354037) does the source give for CC(C)C[C@H](N)COc1ccccc1C(=O)c1ccccc1 here?
A: Its PXC50 is less than 4.

Q: And the PXC50 (MAX_EFFECT -0.213219616)?
A: The PXC50 was less than 4.

Q: Cc1sc2nc(-c3cccs3)nc(N(C)CC(=O)N3CCCC3)c2c1C was tested. Which PXC50 (MAX_EFFECT 37.40458015) did it give?
A: The PXC50 was less than 4.

Q: What about the PXC50 (MAX_EFFECT 42.06549118) of the same molecule?
A: The PXC50 was less than 4.

Q: With Cc1nc(N2CCN(C(=O)C3CC3)CC2)c2c3c(sc2n1)CC(C)CC3 (stereo not drawn) as the molecule, how does the PXC50 (MAX_EFFECT 43.2160804) read?
A: The PXC50 was less than 4.

Q: What about the PXC50 (MAX_EFFECT 47.91154791) of the same molecule?
A: Its PXC50 is less than 4.

Q: With O=C(c1cc[nH]n1)N1CCC(F)(F)C2(CCN(c3ccccn3)C2)C1 (stereo not drawn) as the molecule, how does the PXC50 (MAX_EFFECT 8.450704225) read?
A: Its PXC50 is less than 4.

Q: What about the PXC50 (MAX_EFFECT 10.92592593) of the same molecule?
A: Its PXC50 is less than 4.

Q: Cc1nc(N(C)CC(=O)NC2CC2)c2c3c(sc2n1)CCC3 was tested. Which PXC50 (MAX_EFFECT 3.703703704) did it give?
A: Its PXC50 is less than 4.

Q: What about the PXC50 (MAX_EFFECT 5.866666667) of the same molecule?
A: Its PXC50 is less than 4.

Q: How did the PXC50 (MAX_EFFECT 3.888888889) turn out when Cn1cc(CN2CCC(F)(F)C3(CCN(c4cccnc4)C3)C2)cn1 (stereo not drawn) was run?
A: Its PXC50 is less than 4.

Q: What about the PXC50 (MAX_EFFECT 8.450704225) of the same molecule?
A: Its PXC50 is less than 4.

Q: CC(C)C[C@@H](N)COc1cccc(F)c1Oc1cccc(Cl)c1 was tested. Which PXC50 (BOTTOM 1.372222408, HILLSLOPE 1.087653332, MAX_EFFECT 50.72463768, TOP 100.0) did it give?
A: Its PXC50 is 4.03.

Q: And the PXC50 (BOTTOM -0.306407193, HILLSLOPE 1.563618531, MAX_EFFECT 56.92963753, TOP 100.0)?
A: Its PXC50 is 4.11.

Q: Which PXC50 (MAX_EFFECT 5.866666667) does the source give for CCc1cc2c(NC(C(=O)O)C(C)C)nc(C)nc2s1 (stereo not drawn) here?
A: Its PXC50 is less than 4.

Q: And the PXC50 (MAX_EFFECT 8.994708995)?
A: The PXC50 was less than 4.

Q: Which PXC50 (MAX_EFFECT 6.788511749) does the source give for Cc1sc2nc(C(F)(F)F)nc(N3CCN(C)CC3)c2c1C here?
A: The PXC50 was less than 4.

Q: And the PXC50 (MAX_EFFECT 7.049608355)?
A: Its PXC50 is less than 4.

Q: Which PXC50 (MAX_EFFECT 2.18579235) does the source give for CCN1CCN(c2nc(-c3cccnc3)nc3sc(C)cc23)CC1 here?
A: Its PXC50 is less than 4.

Q: And the PXC50 (MAX_EFFECT -3.20855615)?
A: The PXC50 was less than 4.

Q: With CCC(CO)Nc1nc(CSc2ccccc2)nc2sc3c(c12)CCC3 (stereo not drawn) as the molecule, how does the PXC50 (MAX_EFFECT 27.86885246) read?
A: The PXC50 was less than 4.

Q: What about the PXC50 (MAX_EFFECT 29.94652406) of the same molecule?
A: Its PXC50 is less than 4.

Q: How did the PXC50 (MAX_EFFECT 9.693877551) turn out when Cc1nc(N2CCN(CCO)CC2)c2c(-c3cccs3)csc2n1 was run?
A: Its PXC50 is less than 4.

Q: And the PXC50 (MAX_EFFECT 12.37373737)?
A: The PXC50 was less than 4.

Q: Which PXC50 (BOTTOM 2.299047881, HILLSLOPE 2.649797199, MAX_EFFECT 103.7296037, TOP 100.0081261) does the source give for O=c1nc(NCCCNCc2cc(Br)cc(Br)c2)[nH]c2ccsc12 here?
A: The PXC50 was 6.16.

Q: And the PXC50 (BOTTOM 10.20336465, HILLSLOPE 2.013529983, MAX_EFFECT 101.8604651, TOP 99.90152213)?
A: The PXC50 was 6.19.

Q: CC(=O)N1CCC(NC(=O)c2ccc3ccc(N4CCN(S(C)(=O)=O)CC4)n3c2)CC1 was tested. Which PXC50 (BOTTOM 2.919824671, HILLSLOPE 1.594432626, MAX_EFFECT 67.35849057, TOP 70.74594509) did it give?
A: Its PXC50 is 4.9.

Q: What about the PXC50 (BOTTOM 3.112441615, HILLSLOPE 1.895765793, MAX_EFFECT 63.92694064, TOP 65.42596591) of the same molecule?
A: The PXC50 was 4.95.

Q: What does the source list for Cc1nc(N2CCN(c3ccccc3O)CC2)c2c3c(sc2n1)CCC3?
A: PXC50 (BOTTOM -0.0879, HILLSLOPE 1.043556985, MAX_EFFECT 58.82352941, TOP 100.0): 4.16; PXC50 (BOTTOM -4.305210646, HILLSLOPE 1.068745934, MAX_EFFECT 61.20218579, TOP 100.0): 4.17
